Reference: PubChem BioAssay (Tox21)
Inconclusive results are not listed. Calls of active or inactive are those of the source. Unless noted, calls come from the whole dose curve.

Tests used:
[1] = qHTS assay to identify small molecule agonists of the peroxisome proliferator-activated receptor delta (PPARd) signaling pathway - cell viability counter screen (AID 743211; active = well fitted curve in the direction sought with a large enough effect in the repeat runs; an effect the other way counts as inactive or inconclusive; note: % is set by controls: 0 for no effect and ±100 for the full control effect; nearly all actives have a fitted effect of over 55% in size)
Outline: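 Multiplexed format: after the 2 h room-temperature LiveBLAzer B/G FRET step, CellTiter-Glo was added to the same wells. Luminescence after 30 min gave cell viability; compound exposure was 17 h at 37C.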

[2] = target: Peroxisome proliferator-activated receptor delta (Homo sapiens) (UniProt Q03181); assay: qHTS assay to identify small molecule agonists of the peroxisome proliferator-activated receptor delta (PPARd) signaling pathway (AID 743212); note: % is set by controls: 0 for no effect and ±100 for the full control effect
Outline: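 Cells expressing a UAS-driven beta-lactamase reporter (PPARd-bla HEK293H) were given test compounds after a 5 h settle and kept at 37 C. Reporter activity was then measured as FRET fluorescence using LiveBLAzer B/G substrate.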

[3] = qHTS assay to identify small molecule antagonists of the peroxisome proliferator-activated receptor delta (PPARd) signaling pathway - cell viability counter screen (AID 743213; active = well fitted curve in the direction sought with a large enough effect in the repeat runs; an effect the other way counts as inactive or inconclusive; note: % is set by controls: 0 for no effect and ±100 for the full control effect; nearly all actives have a fitted effect of over 50% in size)
Outline: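 Agonist-stimulated (L165041, 300 nM final) HEK293H PPARd UAS-bla cells are exposed to compounds for 17 h at 37 C, and ATP-based luminescence (CellTiter-Glo) from the same wells reports cytotoxicity.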

[4] = target: Peroxisome proliferator-activated receptor delta (Homo sapiens) (UniProt Q03181); assay: qHTS assay to identify small molecule antagonists of the peroxisome proliferator-activated receptor delta (PPARd) signaling pathway (AID 743215; active = well fitted inhibition curve with a large enough effect in the signal ratio in the repeat runs, not every such curve was filed as active; the % refers to the signal ratio; note: series mostly up to about 62 µM; % is set by controls: 0 for no effect and ±100 for the full control effect)
Outline: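 HEK293H GeneBLAzer PPARd UAS-bla reporter cells; cpd + L165041 300 nM final, 17 h 37 C; LiveBLAzer B/G FRET substrate 2 h RT; fluorescence intensity read-out. Antagonist mode.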

[5] = qHTS assay to identify small molecule agonists of the farnesoid-X-receptor (FXR) signaling pathway - cell viability counter screen (AID 743218; active = well fitted curve in the direction sought with a large enough effect in the repeat runs; an effect the other way counts as inactive or inconclusive; note: % is set by controls: 0 for no effect and ±100 for the full control effect; nearly all actives have a fitted effect of over 45% in size)
Outline: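 Luminescence from CellTiter-Glo, read after 30 min at RT, reports viability of GeneBLAzer FXR-UAS-bla HEK 293T cells treated 16 h with compounds in the wells used for the beta-lactamase reporter.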

[6] = qHTS assay to identify small molecule antagonists of the farnesoid-X-receptor (FXR) signaling pathway - cell viability counter screen (AID 743221; active = well fitted cell-killing curve with a large enough effect in the repeat runs, not every such curve was filed as active; note: % is set by controls: 0 for no effect and ±100 for the full control effect; nearly all actives have a fitted effect of over 50% in size)
Outline: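 CellTiter-Glo, 30 min RT, luminescence; same wells as the LiveBLAzer FRET read. Cells: FXR-UAS-bla HEK 293T. Treatment: compound with chenodeoxycholic acid 50 uM final, 16 h at 37 C.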

[7] = target: Vitamin D3 receptor (Homo sapiens) (UniProt P11473); assay: qHTS assay to identify small molecule agonists of the vitamin D receptor (VDR) signaling pathway (AID 743222); note: % is set by controls: 0 for no effect and ±100 for the full control effect
Outline: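 Beta-lactamase reporter readout (LiveBLAzer B/G FRET, 2 h RT) in VDR-bla cells after 16 h compound treatment at 37C, 5% CO2; cells pre-incubated 4 h before pin transfer of DMSO solutions.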

[8] = target: Vitamin D3 receptor (Homo sapiens) (UniProt P11473); assay: qHTS assay to identify small molecule antagonists of the vitamin D receptor (VDR) signaling pathway (AID 743223; active = well fitted inhibition curve with a large enough effect in the signal ratio in the repeat runs, not every such curve was filed as active; the % refers to the signal ratio; note: % is set by controls: 0 for no effect and ±100 for the full control effect)
Outline: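 After VDR-bla cells are plated and left 4 h at 37C, DMSO-dissolved compounds and 3 nM (final) calcitriol agonist are added. Incubation continues 16 h at 37C; FRET beta-lactamase substrate then develops 2 h at room temperature.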

[9] = qHTS assay to identify small molecule agonists of the vitamin D receptor (VDR) signaling pathway - cell viability counter screen (AID 743224; active = well fitted curve in the direction sought with a large enough effect in the repeat runs; an effect the other way counts as inactive or inconclusive; note: series mostly up to about 63 µM; % is set by controls: 0 for no effect and ±100 for the full control effect; nearly all actives have a fitted effect of over 50% in size)
Outline: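 Cytotoxicity counter screen: VDR-bla cells, 16 h compound exposure at 37C, 5% CO2; CellTiter-Glo luminescence, 30 min RT, same wells as bla read.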

[10] = qHTS assay to identify small molecule antagonists of the vitamin D receptor (VDR) signaling pathway - cell viability counter screen (AID 743225; active = well fitted curve in the direction sought with a large enough effect in the repeat runs; an effect the other way counts as inactive or inconclusive; note: % is set by controls: 0 for no effect and ±100 for the full control effect; nearly all actives have a fitted effect of over 50% in size)
Outline: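 Cytotoxicity toward the VDR-bla HEK 293T line was scored by ATP-based CellTiter-Glo luminescence, read in the wells already used for the beta-lactamase readout after 16 h compound treatment under 3 nM 1-alpha,25-dihydroxyvitamin D3 stimulation.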

[11] = qHTS assay to identify small molecule agonists of the NFkB signaling pathway (AID 1159509; active = well fitted curve in the direction sought with a large enough effect in the signal ratio in the repeat runs, not every such curve was filed as active; the % refers to the signal ratio)
Outline: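 Agonist activity was read as beta-lactamase-driven FRET change (460 and 530 nm emission, 405 nm excitation) following 1.5 hr substrate loading at room temperature. Beforehand, ME-180 NFkB-bla reporter cells were treated with compounds for 5 hr at 37 C.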

[12] = qHTS assay to identify small molecule agonists of the NFkB signaling pathway - cell viability counter screen (AID 1159515); note: series mostly up to about 61 µM; % is set by controls: 0 for no effect and ±100 for the full control effect; nearly all actives have a fitted effect of over 55% in size
Outline: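 ME-180 NFkB-bla cells, 2,000/well; overnight attach; compound 5 hr, 37 C/5% CO2; LiveBLAzer substrate 1.5 hr RT; then CellTiter-Glo in same wells, 30 min RT, luminescence read.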

[13] = qHTS assay to identify small molecule agonists of the endoplasmic reticulum stress response signaling pathway (AID 1159516; active = well fitted activation curve with a large enough effect in the signal ratio in the repeat runs, not every such curve was filed as active; the % refers to the signal ratio; note: % is set by controls: 0 for no effect and ±100 for the full control effect)
Outline: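 HeLa ESRE-bla reporter line; cpd 5 h, 37 C/5% CO2; LiveBLAzer B/G FRET substrate 2 h RT; ex 405, em 460/530 nm.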

[14] = qHTS assay to identify small molecule agonists of the endoplasmic reticulum stress response signaling pathway - cell viability counter screen (AID 1159517)
Outline: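 Cpd-treated ESRE-bla HeLa (5 hr, 37 C) → LiveBLAzer 2 hr RT → CellTiter-Glo 30 min RT → luminescence.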

[15] = qHTS assay to identify small molecule antagonists of the retinoid-related orphan receptor gamma (ROR-gamma) signaling pathway - cell viability counter screen (AID 1159520; active = well fitted curve in the direction sought with a large enough effect in the repeat runs; an effect the other way counts as inactive or inconclusive)
Outline: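 Tet-on ROR gamma CHO cells (1,000/well) were plated 4 hr, given compounds in DMSO for 2 hr at 37 C, then induced with 1 uM final doxycycline for 16 hr. Viability was read as ATP by CellTiter-Glo luminescence after 30 min.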

[16] = qHTS assay to identify small molecule agonists of the AP-1 signaling pathway - cell viability counter screen (AID 1159525); note: nearly all actives have a fitted effect of over 55% in size
Outline: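 Each titration point was normalised to DMSO and tetra n-octyl ammonium bromide controls. The read was Cell Titer Glo luminescence after 30 min at RT, following 5 h compound exposure of ME-180 AP-1-bla cells at 37 °C.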

[17] = qHTS assay to identify small molecule agonists of the AP-1 signaling pathway (AID 1159526); note: % is set by controls: 0 for no effect and ±100 for the full control effect
[18] = target: Bile acid receptor (Homo sapiens) (UniProt Q96RI1); assay: qHTS assay to identify small molecule antagonists of the farnesoid-X-receptor (FXR) signaling pathway (AID 743217; active = well fitted inhibition curve with a large enough effect in the signal ratio in the repeat runs, not every such curve was filed as active; the % refers to the signal ratio; note: % is set by controls: 0 for no effect and ±100 for the full control effect)
Outline: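 Read-out: beta-lactamase FRET fluorescence (LiveBLAzer B/G substrate, 2 h, room temperature) in GeneBLAzer FXR-UAS-bla HEK 293T cells. Compounds were co-dosed with 50 uM chenodeoxycholic acid (final) and incubated 16 h at 37 °C.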

[19] = target: Bile acid receptor (Homo sapiens) (UniProt Q96RI1); assay: qHTS assay to identify small molecule agonists of the farnesoid-X-receptor (FXR) signaling pathway (AID 743220; active = well fitted activation curve with a large enough effect in the signal ratio in the repeat runs, not every such curve was filed as active; the % refers to the signal ratio; note: % is set by controls: 0 for no effect and ±100 for the full control effect)
Outline: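 FXR-UAS-bla HEK 293T cells carrying a UAS-driven beta-lactamase reporter were plated for 5 h at 37C/5% CO2, then exposed to DMSO-dissolved Tox21 10K compounds for 16 h at 37C. A LiveBLAzer B/G FRET substrate was loaded for 2 h at room temperature before fluorescence reading.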

Chain of Vitamin D3 receptor (Homo sapiens) (P11473 whole entry, looked up): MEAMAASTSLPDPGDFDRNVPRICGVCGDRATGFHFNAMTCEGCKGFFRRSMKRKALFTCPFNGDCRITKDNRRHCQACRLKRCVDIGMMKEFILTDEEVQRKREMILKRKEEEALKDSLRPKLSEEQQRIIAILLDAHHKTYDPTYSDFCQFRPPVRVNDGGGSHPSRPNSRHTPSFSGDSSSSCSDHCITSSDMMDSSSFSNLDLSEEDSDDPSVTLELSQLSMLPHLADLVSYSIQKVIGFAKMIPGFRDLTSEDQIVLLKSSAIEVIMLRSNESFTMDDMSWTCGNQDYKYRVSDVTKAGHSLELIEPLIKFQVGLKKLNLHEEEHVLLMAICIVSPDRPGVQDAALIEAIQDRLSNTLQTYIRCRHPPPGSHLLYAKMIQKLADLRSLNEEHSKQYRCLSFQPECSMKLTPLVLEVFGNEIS
Chain of Bile acid receptor (Homo sapiens) (Q96RI1 whole entry, looked up): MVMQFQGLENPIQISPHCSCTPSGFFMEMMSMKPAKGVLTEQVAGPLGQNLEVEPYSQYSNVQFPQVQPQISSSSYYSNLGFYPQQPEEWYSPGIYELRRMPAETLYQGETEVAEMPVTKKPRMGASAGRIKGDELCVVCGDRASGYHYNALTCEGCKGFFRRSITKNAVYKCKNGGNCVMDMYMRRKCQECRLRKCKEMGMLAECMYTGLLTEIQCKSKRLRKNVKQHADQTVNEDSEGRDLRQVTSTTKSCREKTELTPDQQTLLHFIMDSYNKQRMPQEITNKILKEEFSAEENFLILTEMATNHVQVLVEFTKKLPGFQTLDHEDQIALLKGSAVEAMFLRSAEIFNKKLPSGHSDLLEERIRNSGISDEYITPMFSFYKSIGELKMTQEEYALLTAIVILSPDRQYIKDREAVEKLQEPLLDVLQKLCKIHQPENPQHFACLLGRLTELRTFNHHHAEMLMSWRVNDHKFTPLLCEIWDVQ
Chain of Peroxisome proliferator-activated receptor delta (Homo sapiens) (Q03181 whole entry, looked up): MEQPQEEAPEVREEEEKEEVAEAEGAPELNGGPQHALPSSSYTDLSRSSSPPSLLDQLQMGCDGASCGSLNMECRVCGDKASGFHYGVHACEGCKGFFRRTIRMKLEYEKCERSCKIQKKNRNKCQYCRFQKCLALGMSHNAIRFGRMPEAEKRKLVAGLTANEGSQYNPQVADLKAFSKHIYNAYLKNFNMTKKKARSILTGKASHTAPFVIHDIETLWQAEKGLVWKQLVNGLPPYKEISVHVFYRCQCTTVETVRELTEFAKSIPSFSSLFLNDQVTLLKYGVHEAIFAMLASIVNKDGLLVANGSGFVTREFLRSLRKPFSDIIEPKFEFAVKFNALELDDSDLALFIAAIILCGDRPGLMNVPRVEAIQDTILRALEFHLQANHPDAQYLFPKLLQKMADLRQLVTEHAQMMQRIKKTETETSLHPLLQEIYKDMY

CCCOC(=O)c1ccc(N)cc1
inactive: Potency [1] | Potency [2] | Potency [3] | Potency [4] | Potency [5] | Potency [6] | outcome [7] | outcome [8] | Potency [9] | Potency [10] | outcome [11] | outcome [12] | outcome [13] | outcome [14] | Potency [15] | outcome [16] | outcome [17]

CC1CN(c2cc3c(cc2F)c(=O)c(C(=O)O)cn3-c2ccc(F)cc2F)CCN1 (stereo not given)
inactive: activity change, negative = cytotoxicity [1] -0.433% [at 5.95 µM] | activation [2] 3.73% [at 5.95 µM] | viability change, negative = cytotoxic [3] 12.1% [at 6.26 µM] | ratio activity, negative = inhibition [4] 1.55% [at 6.26 µM] | viability change, negative = cytotoxic [5] 19.1% [at 5.95 µM] | activity change, negative = cytotoxicity [6] -0.0684% [at 5.95 µM] | activation [7] 5.04% [at 6.01 µM] | activity change, negative = inhibition [8] 0.481% [at 6.95 µM] | activity change, negative = cytotoxicity [9] -0.741% [at 5.95 µM] | viability change, negative = cytotoxic [10] 9.78% [at 6.95 µM] | activation [11] 0.411% [at 6.95 µM] | activity, negative = cytotoxic [12] 3.41% [at 6.95 µM] | activation [13] -0.328% [at 6.95 µM] | activity change, negative = cytotoxicity [14] 10.1% [at 6.95 µM] | activity, negative = cytotoxicity [15] 3.27% [at 8.39 µM] | viability change, negative = cytotoxic [16] -6.8% [at 6.97 µM] | activation [17] 2.03% [at 6.97 µM]

CN1CCN(c2c(F)cc3c(=O)c(C(=O)O)cn4c3c2OCN4C)CC1
inactive: Potency [1] | Potency [2] | Potency [4] | Potency [6] | Potency [9] | Potency [10] | outcome [11] | outcome [12] | outcome [13] | outcome [14] | activity, negative = cytotoxicity [15] 0.283% [at 19 µM] | viability change, negative = cytotoxic [16] 12.5% [at 15.8 µM] | activation [17] 4.3% [at 15.8 µM]

CC1=C(C=O)C(C)(C)CCC1
inactive: Potency [1] | Potency [2] | Potency [3] | Potency [4] | Potency [18] | Potency [5] | Potency [19] | Potency [6] | outcome [7] | Potency [9] | Potency [10] | outcome [11] | outcome [12] | outcome [13] | outcome [14] | Potency [15] | outcome [16] | outcome [17]

CCCOC(=O)c1ccc(C(=O)OCCC)nc1
inactive: Potency [1] | Potency [2] | Potency [3] | Potency [5] | Potency [19] | Potency [6] | Potency [9] | Potency [10] | outcome [11] | outcome [12] | outcome [13] | outcome [14] | Potency [15] | outcome [16] | outcome [17]

CC(Cl)C(Cl)Cl (stereo not given)
inactive: Potency [1] | Potency [2] | Potency [3] | Potency [4] | Potency [5] | Potency [6] | outcome [7] | outcome [8] | Potency [9] | Potency [10] | outcome [11] | outcome [12] | outcome [13] | outcome [14] | Potency [15] | outcome [16] | outcome [17]

O=S(=O)(c1ccccc1)c1ccc(Cl)cc1
inactive: Potency [1] | Potency [2] | Potency [3] | Potency [4] | Potency [5] | Potency [6] | outcome [7] | outcome [8] | Potency [9] | outcome [11] | outcome [12] | outcome [13] | outcome [14] | Potency [15] | outcome [16] | outcome [17]

CCn1cc(C(=O)O)c(=O)c2cc(F)c(N3CCNCC3)nc21
inactive: Potency [1] | Potency [2] | Potency [3] | Potency [4] | Potency [5] | Potency [6] | outcome [7] | outcome [8] | Potency [9] | Potency [10] | outcome [11] | outcome [12] | outcome [13] | outcome [14] | Potency [15] | outcome [16] | outcome [17]
